Consider 7 sequences from the supplement of paper PMC6555819.

Common to all, as to experiment: PBM binding z-score (relative to random genomic background probes); higher = stronger binding; sequences stand for … in GC…GCGATTGACAGCGTAGAATGAAGG
The test system of test [1] is FXR:RXRa (NR concentration 270 nM, RXRa partner concentration 90 nM). In outline: (§1)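 The probes on custom Agilent 4×180K protein-binding microarrays were double-stranded, with 34-nt variable regions bearing direct-repeat seeds, single-nucleotide variants, half-site ablations and random human genomic background sequences. Incubation lasted 1 h with ligand-free nuclear receptor dimers in PBS pH 7.4, 2% milk, 0.02% Triton X-100, 1 mM DTT, 0.2 mg/mL BSA and 0.4 mg/ml salmon testes DNA. Antibodies against each partner (one per run) detected bound dimers, and fluorescence scans were regression-normalized. Binding z-scores take the random background probes as reference.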

Test [2] relates to LXRa:RXRa (NR concentration 270 nM, RXRa partner concentration 90 nM). In outline: as §1
In test [3] the test system is LXRa homodimer (NR concentration 270 nM). In outline:
as §1

In test [4] the test system is LXRb:RXRa (NR concentration 270 nM, RXRa partner concentration 90 nM). In outline:
as §1

Test [5] has as its system LXRb homodimer (NR concentration 270 nM). In outline:
as §1

In test [6] the test system is PPARa:RXRa (NR concentration 270 nM, RXRa partner concentration 90 nM). In outline: as §1
For test [7], the system named is PPARg:RXRa (NR concentration 180 nM, RXRa partner concentration 90 nM). In outline: as §1
Test [8] has as its system PPARg:RXRa 270nM:90nM, anti-RXR (NR concentration 270 nM, RXRa partner concentration 90 nM). In outline:
as §1

For test [9], the system named is PPARg:RXRa 30nM:10nM, anti-RXR (NR concentration 30 nM, RXRa partner concentration 10 nM). In outline:
as §1

Test [10] deals with PPARg:RXRa 90nM:30nM, anti-RXR (NR concentration 90 nM, RXRa partner concentration 30 nM). In outline:
as §1

The test system of test [11] is PPARg:RXRa DBDmut IVT, anti-RXR (DBD mutation: RXRa K156A/R161A, NR concentration 270 nM, RXRa partner concentration 90 nM). In outline: as §1
For test [12], the system named is PPARg:RXRa IVT, anti-PPARg (NR concentration 270 nM, RXRa partner concentration 90 nM). In outline: as §1
Test [13] concerns PPARg DBDmut:RXRa IVT, anti-PPARg (DBD mutation: PPARg1 K132A/R137A, NR concentration 270 nM, RXRa partner concentration 90 nM). In outline: as §1
The test system of test [14] is PPARg DBDmut IVT, anti-PPARg (DBD mutation: PPARg1 K132A/R137A, NR concentration 270 nM). In outline: as §1
Test [15] has as its system PPARg homodimer (NR concentration 180 nM). In outline:
as §1

Test [16] concerns PXR:RXRa (NR concentration 270 nM, RXRa partner concentration 90 nM). In outline: as §1
In test [17] the test system is PXR homodimer (NR concentration 270 nM). In outline: as §1
The subject of test [18] is RARa:RXR (NR concentration 270 nM, RXRa partner concentration 90 nM). In outline: as §1
The test system of test [19] is RARa homodimer (NR concentration 270 nM). In outline: as §1
Test [20] relates to RARb:RXRa (NR concentration 270 nM, RXRa partner concentration 90 nM). In outline:
as §1

Consider CTCGAAACGTCGGTTGAGGTGAGTATACGGATAA, for which the PBM binding z-score was 0.172 in test [1]; -0.188 in test [2]; -0.566 in [3]; -0.297 in test [4]; -0.3 in test [5]; -0.163 in test [6]. Moreover, the PBM binding z-score in test [7] was 0.00135; in [8], -0.342; in test [9], -0.256; in test [10], -0.221; in [11], -0.197; in test [12] it was -0.061. Also, the PBM binding z-score was 0.192 in [13]; 0.207 in test [14]; 0.264 in test [15]; 0.0163 in test [16]; -0.284 in test [17]; 0.752 in test [18]. The values for the PBM binding z-score in [19] and in test [20] were -0.037 and 0.205, respectively.
TCTTGTAGATCAGTAGAGGTTAAGAAAGTGCGCT: the PBM binding z-score in test [1] is 0.847; in [2], 3.26; in test [3], 0.497; in test [4], 1.64; in [5], -0.181; in [6] it was 1.44. Further, the PBM binding z-score is -0.271 in [7]; 1.56 in test [8]; 2.48 in [9]; 2.12 in test [10]; 1.74 in [11]; 0.609 in [12]. Further, the PBM binding z-score in test [13] is 1.08; in test [14], 0.665; in [15], 0.247; in [16], 2.93; in [17], -0.0152; in test [18], 1.63. Further, the results for the PBM binding z-score in test [19] and in test [20] were 0.74 and 0.882, respectively.
On to ATCTCTAGGTAAACGTTCAGTGAATCCCGAGGAT, for which the PBM binding z-score in [1] was -0.236; in test [2], -0.144; in test [3], -0.301; in test [4] it was -0.282; in [5] it was 0.657; in test [6] it was 0.613. The PBM binding z-score came to 1.14 in [7]; 2.17 in test [8]; 1.01 in test [9]; 1.75 in test [10]; 3.11 in test [11]; 2.05 in test [12]. The PBM binding z-score in [13] is 0.531; in test [14], 0.761; in test [15], 0.198; in test [16], -0.434; in [17], -0.237; in [18], -0.544. Also, the PBM binding z-score is -0.155 in test [19] and 0.26 in test [20].
For the sequence TCTAGTTGGTCAAAGGACACACACTCGAAATGCG, the PBM binding z-score amounted to 1.06 in test [1]; 0.757 in [2]; 0.232 in [3]; 1.05 in [4]; 0.181 in [5]; 2.19 in [6]. The PBM binding z-score in test [7] was 4.59; in test [8], 5.5; in [9], 4.95; in test [10] it was 5.8; in test [11] it was 2.42; in test [12], 2.63. Moreover, the PBM binding z-score is 1.26 in [13]; 0.871 in [14]; 1.9 in [15]; 0.659 in [16]; 0.4 in test [17]; 1.1 in [18]. The values for the PBM binding z-score in [19] and in [20] were 1.12 and 2.02, respectively.
For AATACCGGGTCACTAGGCCAGAGTAGGTACGAAT, the PBM binding z-score is 4.09 in test [1]; 3.51 in test [2]; 0.369 in [3]; 2.69 in test [4]; 0.134 in test [5]; 5.09 in [6]. The PBM binding z-score in test [7] is 6.97; in test [8], 5.93; in [9], 2.96; in test [10] it was 4.9; in test [11] it was 4.09; in [12], 6.04. For the same sequence, the PBM binding z-score in [13] is 0.988; in test [14] it was 0.334; in test [15], 1.7; in test [16], 2.32; in test [17], -0.108; in [18], 3.37. The values for the PBM binding z-score in [19] and in test [20] were 0.616 and 3.47, respectively.
Turning to CGTCCAAGGTCAGAGAGGTCAGTAAATGCCGAGT, the PBM binding z-score worked out at 5.8 in test [1]; 4.99 in [2]; 3.02 in test [3]; 4.55 in [4]; 0.428 in test [5]; 4.81 in test [6]. Moreover, the PBM binding z-score in test [7] was determined as 3.48; in [8], 4.16; in test [9], 1.04; in [10], 2.7; in test [11] it was 2.74; in [12], 3.23. Further, the PBM binding z-score was 0.177 in test [13]; 0.266 in [14]; 4.38 in test [15]; 5.96 in test [16]; 12 in test [17]; 5.41 in test [18]. The PBM binding z-score in [19] turned out to be 1.88; in test [20], 5.28.
Regarding CGTCATAGTTCAACTAAGGTAACGTAAAGCACGC, the PBM binding z-score in [1] worked out at 3.55; in [2], 3.63; in [3], 1.02; in test [4], 2.13; in test [5], 0.806; in [6], 3.13. Also, the PBM binding z-score in [7] was determined as 1.66; in [8], 2.25; in test [9], 0.562; in test [10] it was 1.56; in test [11], 0.114; in [12] it was 1.07. Also, the PBM binding z-score in test [13] was 0.48; in [14], 1.14; in test [15], 1.81; in [16] it was 3.86; in [17], 1.23; in [18], 2.73. The PBM binding z-score in test [19] was 1.04; in test [20], 3.59.
